Source: paper PMC8384837, “Expanding the binding specificity for RNA recognition by a PUF domain”

Target: PUM1 PUF domain R3-IWG (Homo sapiens, UniProt Q14671 828-1176, C935I;R936W;Q939G)
Experiment: yeast three-hybrid, YBZ-1, SC-Leu-His + 0.5 mM 3-AT, 4 days
Conditions: tags: N-Gal4 AD-HA kept; label: inside an RPR1-promoter hybrid RNA with tandem MS2 sites; ssRNA
Method in brief: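 Sequencing with Illumina followed PCR amplification of the repeat regions from transformants grown four days on SC-Leu (input) or SC-Leu-His + 0.5 mM 3-AT (selection). The transformants were strain YBZ-1 with a LexA–MS2 coat fusion and a HIS3 reporter, carrying Pumilio-1 PUF domain libraries and matching RNA elements. The interaction score is the log change in variant frequency from input to selection, computed in log2 with a pseudocount of 1 for absent variants.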

PUM1 PUF domain R3-IWG, sequence (Q14671 828-1176 C935I/R936W/Q939G): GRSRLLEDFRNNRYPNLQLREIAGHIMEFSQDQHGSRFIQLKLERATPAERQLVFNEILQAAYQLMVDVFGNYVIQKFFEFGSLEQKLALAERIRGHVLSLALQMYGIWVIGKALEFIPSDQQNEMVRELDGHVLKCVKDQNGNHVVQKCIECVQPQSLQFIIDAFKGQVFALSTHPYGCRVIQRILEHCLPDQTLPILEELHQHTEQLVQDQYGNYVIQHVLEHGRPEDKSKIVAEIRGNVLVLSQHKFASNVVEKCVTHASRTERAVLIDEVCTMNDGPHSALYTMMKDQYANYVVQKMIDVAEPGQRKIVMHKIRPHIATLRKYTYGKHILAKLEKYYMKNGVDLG

| Sequence | binding signal |
| --- | --- |
| GGCUAGAACUAGUGGAUCCCCCGGCGCCCGGCGGCUCGAGCCCGGGUAAGUGUAAAUAGUCUGCAUGCCGCCGGGCGCCAUGCCUGCAGGUCGACUCUAGAAAACAUG | 5.45 log2 enrichment (interaction score) |
| GGCUAGAACUAGUGGAUCCCCCGGCGCCCGGCGGCUCGAGCCCGGGUAAGUGUAAGUAGUCUGCAUGCCGCCGGGCGCCAUGCCUGCAGGUCGACUCUAGAAAACAUG | 5.3 log2 enrichment (interaction score) |
| GGCUAGAACUAGUGGAUCCCCCGGCGCCCGGCGGCUCGAGCCCGGGUAAGUGUAAUUAGUCUGCAUGCCGCCGGGCGCCAUGCCUGCAGGUCGACUCUAGAAAACAUG | 3.86 log2 enrichment (interaction score) |
